Experimental data: the supplement of paper PMC12636033
± gives the standard deviation of the averaged measurements. In all, about 33,000 sequences were measured (“E-score (rank enrichment, -0.5 to 0.5)”: median about -0.0068, highest 2% from about 0.24 on). The list comes from a sample in which the highest values are over-represented; it also holds similar and randomly drawn sequences.

System: muMax20 (Max(13-93) K31hArg/K57hArg, M65Nle)
Assay: PBM 8-mer E-score (E-score (rank enrichment, -0.5 to 0.5)); higher = stronger preferential binding
Procedure: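 Protein binding microarray (universal PBM chip covering all 10-mers in fixed probe flanks) with chemically synthesized human Max(13-93) bHLH-LZ analogs (not full-length Max) bearing noncanonical residues (hArg, Tha, Aib, Nle at 65) and aromatic Cys staples. Read-out per 8-mer (and its reverse complement): E-score (rank-based enrichment, -0.5 to 0.5) and Z-score of median probe intensity.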

Sequence | PBM 8-mer E-score
AGCCTCAT | 0.0933 ± 0.064
AAAGCTGA | 0.275 ± 0.086
ACTATGAT | 0.0767 ± 0.069
CATCTTCC | 0.14 ± 0.005
GCATCAGA | 0.0605 ± 0.012
ATTCAGCA | 0.076 ± 0.071
CTATTAAA | 0.159 ± 0.025
GTCGAGGA | -0.115 ± 0.0082
AAAGTATA | 0.315 ± 0.012
AGGTCCTA | -0.128 ± 0.083
CCGAGCGA | -0.223 ± 0.081
GAGCCTAA | -0.0774 ± 0.0028
TGAAATCA | 0.102 ± 0.042
CTTATGGA | -0.0576 ± 0.026
AAGGAGAA | 0.172 ± 0.0052
GCTTGACC | -0.013 ± 0.069
GTACCACA | 0.115 ± 0.043
CAGGCGCC | -0.0488 ± 0.0079
GCCCATTA | -0.0555 ± 0.034
AATATACA | 0.293 ± 0.01
ATCCGGTA | -0.00311 ± 0.041
TGATATAA | 0.211 ± 0.09

Sequence | PBM 8-mer E-score
ATCGGTTA | -0.0224 ± 0.05
GAGATGTA | 0.104 ± 0.017
AACAAGTA | 0.101 ± 0.0032
CTAGTGCA | 0.0056 ± 0.097
ACTGGATC | -0.0849 ± 0.029
GTAGCTCA | -0.0957 ± 0.0039
GCATAATA | 0.239 ± 0.0054
CGAGTGTC | -0.179 ± 0.053
CAGTTGTC | -0.0724 ± 0.03
AACTATAA | 0.229 ± 0.044
AAAAAACA | 0.272 ± 0.11
AATGATAA | 0.11 ± 0.021
ATGATGTA | 0.171 ± 0.12
GTTGTATA | 0.249 ± 0.025
ATCCACCA | 0.068 ± 0.024
ATACATTC | 0.244 ± 0.0028
CTTTTTTC | 0.127 ± 0.031
AACGACCA | 0.0599 ± 0.047
AGACCTGG | -0.177 ± 0.069
CATGCATA | 0.19 ± 0.13
CTTAATAC | 0.214 ± 0.041
ACCCACCA | 0.0656 ± 0.034

Sequence | PBM 8-mer E-score
AGATAGAG | -0.0243 ± 0.056
AGAAACCC | 0.0541 ± 0.034
ACGCACGC | 0.174 ± 0.014
GGGCGTAA | -0.0137 ± 0.039
ACAAATAT | 0.185 ± 0.027
GGCCTATA | -0.132 ± 0.045
GTAATAAC | 0.156 ± 0.072
AACGTGGG | 0.184 ± 0.14
ACCTATCA | 0.0576 ± 0.061
GGCTCCCA | -0.218 ± 0.099
ATGCCCAC | 0.164 ± 0.033
ACTGGCTA | -0.11 ± 0.0093
AGCCTCAA | -0.0979 ± 0.089
AATTGGCC | -0.0791 ± 0.05
AATCTTGC | -0.066 ± 0.042
CAAGAAGG | 0.158 ± 0.048
ATTATTTA | 0.256 ± 0.072
AGCACGTG | 0.436 ± 0.07
ACATGGTA | 0.287 ± 0.017
GTTCAATA | 0.159 ± 0.039
ATTAACTA | 0.283 ± 0.017
ATAAGGTC | 0.218 ± 0.028

Sequence | PBM 8-mer E-score
AAACTTGA | 0.241 ± 0.0031
AGCGTTTG | -0.169 ± 0.14
TATGATAA | 0.181 ± 0.063
ATGCATGA | 0.276 ± 0.055
AGGTGGTG | 0.0398 ± 0.076
AACACGTC | 0.091 ± 0.002
ATTTACCC | 0.0541 ± 0.029
CCAATTTA | 0.131 ± 0.034
TGGTACAA | 0.253 ± 0.084
AGTAATAG | 0.227 ± 0.078
ACACATGC | 0.22 ± 0.019
ACTGATTA | 0.0963 ± 0.055
CCGTGACC | -0.272 ± 0.029
GGATGGGA | 0.00739 ± 0.13
ATTAATAA | 0.274 ± 0.0099
AATCTATA | 0.143 ± 0.05
GCGAACCC | -0.0615 ± 0.025
AAATATAA | 0.218 ± 0.046
ATAACTAA | 0.245 ± 0.0085
CTATGGTC | -0.125 ± 0.061
